Most compounds without a hit are left out; they make up all but 0.51% or so of the library.
PINK1 modulator = PINK1 expression modulation; PINK1 immunofluorescence, high-content cytometry, 24 h; Potency, µM (series often up to 76.6 µM), inactives show top-dose activation (PINK1 increase), usual class: activators; actives 0.2% (n = 410,000); AID 624263; active = well fitted activation curve with a large enough effect; inconclusive = small, poorly fitted or top-dose-only effect; cell line not stated here; note: % of control where 0% means no effect; nearly all actives have a fitted effect of over 65% in size
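Decision-based qHTS: stable cells, 24 h exposure to five compound concentrations, CCCP as control. Fixed cells stained for PINK1 plus nuclear, mitochondrial and cell markers, cytometer read.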
Epigenetic derep = derepresses silenced GFP reporter in murine cells; murine LDR cells, GFP reporter derepression, 30 h; Potency, µM (highest dose often 53.9 µM), for the others: top-dose GFP activation, hits mostly activators; actives 0.2% (n = 280,000); note: % of control where 0% means no effect; nearly all actives have a fitted effect of over 60% in size
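Readout is the number of GFP-expressing murine LDR cells, counted by cytometry following washing. Cells were treated with compound for 30 h at 37 C; the stably integrated CMV-GFP locus is normally silent.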
Vif-A3F inh = inhibitors of Vif-A3F interaction; HeLa A3F-eYFP + Vif (tagged APOBEC3F with the HIV-1 protein that degrades it), YFP fluorescence increase; Potency, µM (doses to about 46.1 µM), for the others: at the top dose activity, negative = active; actives 0.2% (n = 390,000); AID 602313; note: % of control where 0% means no effect; nearly all actives have a fitted effect of over 65% in size
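HeLa cells stably expressing Vif plus C-terminally eYFP-tagged A3F were seeded, incubated overnight at 37 deg C, dosed with compound, incubated overnight again at 37 deg C. Yellow fluorescence (Ex 488/Em 500-530) reported blocked Vif-mediated A3F-eYFP degradation.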
Vif-A3G inh = inhibitors of Vif-APOBEC3G interaction. actives 0.076% (n = 410,000). HeLa A3G-eYFP + Vif (tagged APOBEC3G with the HIV-1 protein that degrades it), YFP fluorescence, overnight. Potency, µM (series often up to 46.1 µM), inactives show at the top dose activity, negative = active, usual class: inhibitors. Q9HC16; note: % is set by controls: 0 for no effect and ±100 for the full control effect; nearly all actives have a fitted effect of over 60% in size
Target sequence (Q9HC16 whole entry, looked up): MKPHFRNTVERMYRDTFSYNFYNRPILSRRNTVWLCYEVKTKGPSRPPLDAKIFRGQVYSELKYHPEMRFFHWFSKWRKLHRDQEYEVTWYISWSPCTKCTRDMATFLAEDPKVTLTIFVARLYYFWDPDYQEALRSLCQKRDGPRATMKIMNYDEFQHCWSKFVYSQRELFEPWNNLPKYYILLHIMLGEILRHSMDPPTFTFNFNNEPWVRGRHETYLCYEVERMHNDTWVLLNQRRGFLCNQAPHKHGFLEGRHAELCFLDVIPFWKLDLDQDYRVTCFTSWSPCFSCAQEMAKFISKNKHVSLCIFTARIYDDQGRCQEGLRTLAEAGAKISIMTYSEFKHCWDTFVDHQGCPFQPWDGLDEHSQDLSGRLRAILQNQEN
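HeLa cells stably expressing Vif and C-terminally eYFP-tagged A3G, seeded overnight at 37 deg C, then exposed to compound by pintool overnight at 37 deg C. Rise in yellow fluorescence (Ex 488/Em 500-530, Acumen) marks blocked Vif-driven A3G degradation.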
Starred values were filed as active, the others as inactive; ? = inconclusive; nt = no result shown; ! = repeats disagree; [ ] = remark or other dose. Unless noted, calls come from the whole dose curve; as a rule, active = well fitted curve in the direction sought with a large enough effect; inconclusive = small, poorly fitted or top-dose-only effect, or another doubt; inactive = no such curve, though single readings can be large; an effect the other way counts as inactive or inconclusive. Potency is the fitted concentration of half-maximal effect.

SMILES	PINK1 modulator	Epigenetic derep	Vif-A3F inh	Vif-A3G inh
COc1ccc2oc(=O)c(-c3nc4ccc(C)cc4[nH]3)cc2c1	4%	11µM*	?	?
C[C@]12c3[nH]c4ccccc4c3CCN1C(=O)C(CC(=O)NCc1ccco1)C[C@@H]2C(=O)N1CCCCC1 (stereo partly drawn)	11%	nt	8%	7%
CN(C)CCCN(C(=O)/C=C/c1cccs1)c1nc2ccc(F)cc2s1	-1%	3%	11µM*	?
O=C(Nc1c2c(nn1-c1ccc(Cl)cc1)CS(=O)(=O)C2)c1ccc2c(c1)OCO2	8%[38.3 µM]	2%	-7%	-1%
N#C/C(=C/c1ccc(N2CCCCCC2)o1)c1cccc(F)c1	8.9µM*	?	5µM*	?
Oc1ccccc1-c1nc(NCc2cccnc2)c2ccccc2n1	1%	0%	?	-1%
O=c1nc(Nc2ccc(OCc3ccccc3)cc2)sc2ncccc12	7%	1%	2%	-2%
Fc1ccc(CN2CCN(C(c3ccccc3)c3ccccc3)CC2)cc1	40µM*	nt	0%	0%
Cc1ccc(O)c(NC(=S)NC(=O)/C=C/c2ccco2)c1	11%	1%	3%	?
CCCCCc1cc(O)c2c(C)cc(=O)oc2c1	11µM*	1%	5%	0%
CCOC(=O)CCc1ccc(NC(=O)/C=C/c2ccc([N+](=O)[O-])o2)cc1	-3%	nt	11µM*	7.9µM*
CCOC(=O)Cc1csc(NC(=O)c2sc3nc4ccc(CC)cc4cc3c2N)n1	40µM*	?	?	-22%
CC1=CC(C)(C)Nc2ccc(OC(=O)c3ccco3)cc21	nt	?	?	11µM*
O=Cc1c2[nH]c3ccccc3c2cc2[nH]c3ccccc3c12	nt	13µM*!	nt	nt
CCN(CC)C1=CC2=CC(=C(C#N)C#N)CCC2CC1 (stereo not drawn)	?	3%	?	7%
O=C1Nc2ccc(Br)cc2C1(O)c1ccccc1 (stereo not drawn)	2%	nt	-16%	-1%
O=C(Cc1ccccc1)c1c[nH]c(C(=O)O)c1	-1%	4%	-22%	0%
CCCCN1C(=O)/C(=C/C=C2\N(C)c3ccccc3C2(C)C)SC1=S	nt	2.5µM*	nt	nt
NCc1nc(-c2ccc(Cl)cc2)no1	4%	6%	3%	3%
Cc1[nH][nH]c(=O)c1C(c1c(C)[nH][nH]c1=O)c1cn(Cc2ccccc2Cl)c2ccccc12	19%	1%	-8%	11µM*
COCCOC(=O)C1=C(C)NC(=O)NC1/C=C/c1ccccc1 (stereo not drawn)	1%	0%	5%	0%
COc1ccc(C2CC(c3ccc(Cl)cc3)=NN2c2ccc(S(N)(=O)=O)cc2)cc1 (stereo not drawn)	7%	nt	1%	-7%
CN(C)C(=O)c1nnsc1Sc1ccc(Cl)cc1	1%	-4%	4%	0%
O=C(N/N=C/c1ccc(N2CCCCC2)o1)c1ccccc1	-1%	0%	-1%	-1%
O=C(c1ccco1)[C@@H]1[C@@H]2C(=O)N(c3ccccc3)C(=O)[C@@H]2C2c3ccccc3C=CN21 (stereo partly drawn)	2%[38.3 µM]	1%	-5%	2%
SMILES	PINK1 modulator	Epigenetic derep	Vif-A3F inh	Vif-A3G inh
COc1ccc(S(=O)(=O)N2CCCCCC2)cc1N(C)S(=O)(=O)c1ccc(C)cc1	1%	1%	-6%	0%
COc1ccc(-c2ccc3c(c2)S(=O)(=O)c2cccc(C(=O)NCc4cccc(OC(F)(F)F)c4)c2C3=O)cc1OC	4.5µM*	nt	?	?
CN(c1ccccc1)P(=O)(N(C)c1ccccc1)N(C)c1ccccc1	16µM*	2%	4%	0%
O=C(CSc1ccc(-c2nc3ccccc3[nH]2)cn1)Nc1ccc(S(=O)(=O)N2CCCC2)cc1	-4%	0%	0%	-1%
CCOC(=O)NC(=O)CSc1nc(C)cc(C(F)(F)F)c1C#N	-3%	1%	?	-30%
COc1cccc(-n2c(CCn3nc(C)c([N+](=O)[O-])c3C)n[nH]c2=S)c1	-1%	-3%	-4%	1%
Cc1ccc(C(=O)O)cc1Nc1nc2ccccc2n2nnnc12	2%	0%	11µM*	-23%
N/C(=N\OC(=O)c1ccc(Cl)cc1)c1nonc1N	7.9µM*	0%	1%	0%
COc1ccc2nc(N3CCCC3)c(C#N)cc2c1	8%	1%	11µM*	-14%
Oc1sc(C=Nc2ccc(F)cc2)c2ccccc12	7%	?	2.8µM*	?
COc1ccc(-n2c(/C=C/c3c(C)[nH]c4ccccc34)nc3ccccc3c2=O)cc1	13%	10µM*	-10%	-8%
CC(C)(C)c1cc(Cl)c(O)c(NC(=S)NC(=O)c2cccnc2)c1	12%	0%	?	-9%
COc1ccc(OC)c2sc(NC(=O)CCS(=O)(=O)c3ccccc3)nc12	0%	nt	3%	11µM*
CCOc1ccc(C(NC(=O)CC)c2c(O)ccc3ccccc23)cc1 (stereo not drawn)	6%	nt	-9%	?
Cc1cccc(-n2c(CCn3nc(C)c([N+](=O)[O-])c3C)n[nH]c2=S)c1	11µM*	0%	-2%	2%
C=CCOc1ccc2cccc(/C=N/NC(=O)c3cc4cc([N+](=O)[O-])ccc4s3)c2c1	20µM*	?	?	3%
CCCCCCc1cc2cc(C(=O)OCC)c(=O)oc2cc1O	?	0%	8%	0%
CN=Cc1nc(-c2ccccc2)oc1O	6%	0%	3%	1%
O=[N+]([O-])c1ccc(NNC(=S)Nc2ccccc2)cc1	14µM*	-2%	-4%	0%
CCOC(=O)c1ccc(NC(=S)NCCC2=CCCCC2)cc1	32µM*	2%	-25%	-8%
CCOCCCn1c(=S)[nH]c2cc(C(=O)NCCc3ccc(OC)c(OC)c3)ccc2c1=O	8%	nt	4%	0%
OCC[n+]1ccc(/C=C/c2c[nH]c3ccccc23)cc1	40µM*	2%	3.5µM*	?
CC(=O)[C@@H]1[C@@H]2C(=O)N(Cc3ccccc3)C(=O)[C@@H]2C2c3ccccc3C=CN21 (stereo partly drawn)	11µM*	1%	-11%	-9%
COc1ccccc1N1C(=O)C(Cl)=C(Nc2ccccc2O)C1=O	2%	13%	22µM*	?
CCNc1ncc2nc(-c3ccccc3)c(=O)n(-c3ccc(OC)cc3)c2n1	1%	nt	nt	nt
SMILES	PINK1 modulator	Epigenetic derep	Vif-A3F inh	Vif-A3G inh
COC(=O)C1C2CC3c4[nH]c5cc(OC)ccc5c4CCN3CC2CC(OC2CCCCO2)C1OC (stereo not drawn)	2%	nt	11µM*	-9%
Nc1cc(C(=O)OCC(=O)NCCCc2ccccc2)ccc1Cl	1%	nt	-7%	-2%
CCN1/C(=C/c2ccc3ccccc3[n+]2CC)C=Cc2ccccc21	?	?	13µM*	?
Cc1ccc(NC(=O)Cc2c[nH]c3ccccc23)cc1S(=O)(=O)N1CCCCCC1	-1%	3%	6%	3%
COc1ccccc1CNC(=O)c1ccc(Nc2nc3ccccc3n3nnnc23)cc1	?	?	22µM*	-28%
CC(=O)Oc1ccc2occ(/C=N/c3cc(=O)[nH]c(=S)[nH]3)c(=O)c2c1	3%	2%	1%	-1%
Oc1[nH]c(N=C2N=c3ccccc3=N2)c2ccccc12	-1%	13µM*	10%	-4%
COc1ccccc1CN(C)C(=O)c1cccc(S(=O)(=O)N2CCCC2)c1	-1%	nt	5%	-4%
FC(F)(F)c1cnc2c(c1)[nH]c(=S)n2-c1ccc(Cl)cc1	40µM*	nt	8%	2%

Screening data (PubChem)
